# Experimental data taken from PubChem BioAssay (NCI).
# About 79,000 compounds went through this panel and 15% of them were active in at least one assay; those are over-represented in the sample as a whole. Unmarked numbers belong to inactive results. Active and inactive are the calls of the source. No stated cut-off is given here; in the data, active means growth inhibition above about 70%; inactive means the rest.
# Assays:
# [1] = NCI Yeast Anticancer Drug Screen. Data for the rad52 strain (AID 147);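 further: 0% = growth of vehicle-treated control cultures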; conditions: S. cerevisiae rad52 mutant growth inhibition, stronger effect = higher value
# Method in brief: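 Compounds are applied to a genetically defined yeast strain lacking normal DNA damage repair, and inhibition of growth is expressed relative to cultures given vehicle only.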
# [2] = NCI Yeast Anticancer Drug Screen. Data for the wt1 strain (AID 149);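 further: 0% = growth of vehicle-treated wt1 cultures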; conditions: S. cerevisiae wt1 strain (SPY 50644) growth inhibition, stronger effect = higher value
# Method in brief: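 Measured: growth of wt1 yeast under compound versus vehicle treatment, reported as inhibition.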
# [3] = NCI Yeast Anticancer Drug Screen. Data for the rad50EPP+ strain (AID 151);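 further: 0% = growth of vehicle-treated control cultures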; conditions: S. cerevisiae rad50 mutant strain, stronger effect = higher value
# Method in brief: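 Compounds were applied to the rad50EPP+ yeast strain, which bears a defined DNA repair alteration, and growth inhibition was determined relative to vehicle-treated cultures.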
# [4] = NCI Yeast Anticancer Drug Screen. Data for the rad50 strain (AID 155);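 further: 0% = growth of vehicle-only cultures of the same strain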; conditions: S. cerevisiae rad50 strain growth inhibition, stronger effect = higher value
# Method in brief: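 Growth of the mutant yeast was measured after compound exposure and referenced to vehicle-treated cultures.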
# [5] = NCI Yeast Anticancer Drug Screen. Data for the mec2-1 strain (AID 157); conditions: S. cerevisiae mec2-1 strain, stronger effect = higher value
# Method in brief: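 Strain: mec2-1 (DNA repair/cell cycle alteration). Compound exposure, then growth measured; inhibition expressed relative to vehicle.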
# [6] = NCI Yeast Anticancer Drug Screen. Data for the rad14 strain (AID 159);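 further: 0% = growth of vehicle-treated control cultures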; conditions: S. cerevisiae rad14 strain growth inhibition, stronger effect = higher value
# Method in brief: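 Here, inhibition of yeast growth was measured after compound exposure, using a strain with a genetic defect in DNA damage repair and vehicle-treated cultures as the reference.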
# [7] = NCI Yeast Anticancer Drug Screen. Data for the sgs1 mgt1 strain (AID 161);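 further: 0% = growth of cultures given vehicle only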; conditions: S. cerevisiae sgs1 mgt1 strain, stronger effect = higher value
# Method in brief: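 Test agents were incubated with a DNA-repair-mutant yeast strain. Growth was then read and compared against vehicle-treated controls.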
# [8] = NCI Yeast Anticancer Drug Screen. Data for the CLN2oe strain (AID 163);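 further: 0% = growth of vehicle-only control cultures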; conditions: S. cerevisiae CLN2oe strain, stronger effect = higher value
# Method in brief: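 Growth of a genetically modified yeast strain is measured after compound exposure and compared with cultures given vehicle alone.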
# [9] = NCI Yeast Anticancer Drug Screen. Data for the cln2 rad14 strain (AID 165);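 further: 0% = growth equal to vehicle treated cultures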; conditions: S. cerevisiae cln2 rad14 strain, stronger effect = higher value
# Method in brief: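 Compounds are applied to the cln2 rad14 yeast strain, and growth is then compared with that of vehicle-treated cultures to give inhibition.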
# [10] = NCI Yeast Anticancer Drug Screen. Data for the bub3 strain (AID 167); conditions: S. cerevisiae bub3 mutant strain, stronger effect = higher value
# Method in brief: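 Whole-cell yeast assay. The mutant strain was incubated with compounds, and growth inhibition was determined by comparison with vehicle-treated cells.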
# [11] = NCI Yeast Anticancer Drug Screen. Data for the wt2 strain (AID 169);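 further: 0% = growth of vehicle-treated yeast cultures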; conditions: S. cerevisiae wt2 strain growth inhibition, stronger effect = higher value
# Method in brief: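 This strain belongs to a panel of yeast strains with defined genetic alterations in DNA damage repair or cell cycle control. Compounds are applied, and growth inhibition is measured against vehicle-treated cultures.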
# [12] = NCI Yeast Anticancer Drug Screen. Data for the mlh1 strain (AID 171);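 further: 0% = growth of vehicle-treated control cultures of the same strain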; conditions: S. cerevisiae mlh1 strain growth inhibition, stronger effect = higher value
# Method in brief: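 Growth of the mutant yeast strain after compound exposure, expressed as inhibition relative to vehicle-only controls.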
# [13] = NCI Yeast Anticancer Drug Screen. Data for the sgs1 strain (AID 173);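 further: 0% = growth of vehicle-only control cultures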; conditions: S. cerevisiae sgs1 mutant, stronger effect = higher value
# Method in brief: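 Growth of a yeast strain bearing a defined genetic alteration is measured after compound treatment. Inhibition is expressed relative to vehicle-only controls.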
# [14] = NCI Yeast Anticancer Drug Screen. Data for the mlh1 rad18 strain (AID 175); conditions: S. cerevisiae mlh1 rad18 strain growth inhibition, stronger effect = higher value
# Method in brief: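 Read-out is yeast growth inhibition, calculated against vehicle-only controls. The compound was applied to a strain engineered with DNA damage repair alterations.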
# [15] = NCI Yeast Anticancer Drug Screen. Data for the rad18 strain (AID 177); conditions: S. cerevisiae rad18 mutant growth inhibition, stronger effect = higher value
# Method in brief: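 Growth of the mutant yeast strain after compound exposure, normalised to vehicle-only cultures.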
# [16] = at 5.0 µM (retest, dose inferred, filed as 0.5)
# [17] = at 50.0 µM (retest, dose inferred, filed as 5.0)
smiles,measurement,setting,value
CCCCCCCCCCCCCCCCCCNC(=S)/N=C\C1=C(O)c2ccccc2C1=O,growth inhibition,[1]; at 1.2 µM,17%
same,growth inhibition,[1]; at 3.7 µM,4%
same,growth inhibition,[1]; at 11.0 µM,12%
same,growth inhibition,[1]; at 33.0 µM,17%
same,growth inhibition,[1]; at 100.0 µM,19%
same,growth inhibition,[2]; at 1.2 µM,-44%
same,growth inhibition,[2]; at 3.7 µM,-2%
same,growth inhibition,[2]; at 11.0 µM,-5%
same,growth inhibition,[2]; at 33.0 µM,-5%
same,growth inhibition,[2]; at 100.0 µM,-3%
same,growth inhibition,[3]; at 1.2 µM,-6%
same,growth inhibition,[3]; at 3.7 µM,7%
same,growth inhibition,[3]; at 11.0 µM,26%
same,growth inhibition,[3]; at 33.0 µM,42%
same,growth inhibition,[3]; at 100.0 µM,60%
same,growth inhibition,[4]; at 1.2 µM,-1%
same,growth inhibition,[4]; at 3.7 µM,0%
same,growth inhibition,[4]; [16],5%
same,growth inhibition,[4]; at 11.0 µM,0%
same,growth inhibition,[4]; at 33.0 µM,4%
same,growth inhibition,[4]; [17],86% (active)
same,growth inhibition,[4]; at 50.0 µM,60%
same,growth inhibition,[4]; at 100.0 µM,9%
same,growth inhibition,[5]; at 1.2 µM,-3%
same,growth inhibition,[5]; at 3.7 µM,-1%
same,growth inhibition,[5]; [16],-16%
same,growth inhibition,[5]; at 11.0 µM,-5%
same,growth inhibition,[5]; at 33.0 µM,2%
same,growth inhibition,[5]; [17],37%
same,growth inhibition,[5]; at 50.0 µM,36.7%
same,growth inhibition,[5]; at 100.0 µM,2%
same,growth inhibition,[6]; at 1.2 µM,0%
same,growth inhibition,[6]; at 3.7 µM,3%
same,growth inhibition,[6]; at 11.0 µM,7%
same,growth inhibition,[6]; at 33.0 µM,10%
same,growth inhibition,[6]; at 100.0 µM,11%
same,growth inhibition,[7]; [16],-13%
same,growth inhibition,[7]; [17],18%
same,growth inhibition,[7]; at 50.0 µM,71% (active)
same,growth inhibition,[8]; at 1.2 µM,-10%
same,growth inhibition,[8]; at 3.7 µM,-7%
same,growth inhibition,[8]; at 11.0 µM,-5%
same,growth inhibition,[8]; at 33.0 µM,-13%
same,growth inhibition,[8]; at 100.0 µM,-4%
same,growth inhibition,[9]; [16],33%
same,growth inhibition,[9]; [17],-10%
same,growth inhibition,[9]; at 50.0 µM,25.7%
same,growth inhibition,[10]; at 1.2 µM,-5%
same,growth inhibition,[10]; at 3.7 µM,-9%
same,growth inhibition,[10]; [16],-2%
same,growth inhibition,[10]; at 11.0 µM,-4%
same,growth inhibition,[10]; at 33.0 µM,-3%
same,growth inhibition,[10]; [17],84% (active)
same,growth inhibition,[10]; at 50.0 µM,69.7%
same,growth inhibition,[10]; at 100.0 µM,52%
same,growth inhibition,[11]; at 1.2 µM,-2%
same,growth inhibition,[11]; at 3.7 µM,-2%
same,growth inhibition,[11]; at 11.0 µM,1%
same,growth inhibition,[11]; at 33.0 µM,13%
same,growth inhibition,[11]; at 100.0 µM,36%
same,growth inhibition,[12]; at 1.2 µM,-1%
same,growth inhibition,[12]; at 3.7 µM,-1%
same,growth inhibition,[12]; at 11.0 µM,-3%
same,growth inhibition,[12]; at 33.0 µM,-2%
same,growth inhibition,[12]; at 100.0 µM,-1%
same,growth inhibition,[13]; at 1.2 µM,0%
same,growth inhibition,[13]; at 3.7 µM,6%
same,growth inhibition,[13]; at 11.0 µM,13%
same,growth inhibition,[13]; at 33.0 µM,15%
same,growth inhibition,[13]; at 100.0 µM,30%
same,growth inhibition,[14]; [16],-13%
same,growth inhibition,[14]; [17],63%
same,growth inhibition,[14]; at 50.0 µM,53%
same,growth inhibition,[15]; at 1.2 µM,8%
same,growth inhibition,[15]; at 3.7 µM,11%
same,growth inhibition,[15]; at 11.0 µM,22%
same,growth inhibition,[15]; at 33.0 µM,30%
same,growth inhibition,[15]; at 100.0 µM,26%
